# Results from the supplement of paper PMC9135407.
# Values joined by “and” are separate entries in the source; they are usually repeats but may differ in a detail not shown here. Identical values can stand only once. Counter-ions that a name gives are not always drawn. Among all 5,800 compounds or so, about 620 (11%) showed activity. The entries come from a sample that favours actives as a whole. Unmarked numbers belong to inactive results.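 The calls were made as follows: active = score above a cut-off or among the top three wells of a plate; in these data no inactive exceeds 0.85.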
# Test system: primary human hepatic stellate cells (donor 1)
# Assay: scaled lipid accumulation score (0 = DMSO-like, 1 = nortriptyline-like); higher = stronger HSC inactivation (lipid re-accumulation), active = hit call of the paper
# Details: 48 h
# [1] = library stock concentration: 10 mM
# [2] = library stock concentration: 3.33 mM
# [3] = library stock concentration: 1 mM
# [4] = library stock concentration: 80 uM
# [5] = library stock concentration: 400 uM
# [6] = library stock concentration: 2 mM
smiles,measurement,setting,value
O=C(O)CSCC(=O)NC1CCSC1=O (stereo not drawn),scaled lipid accumulation score,[1],≤ 0
O=C(O)CSCC(=O)NC1CCSC1=O (stereo not drawn) [Erdosteine],scaled lipid accumulation score,[2],≤ 0
same,scaled lipid accumulation score,[1],≤ 0
CC(C)OC(=O)CCC/C=C/C[C@@H]1[C@@H](/C=C/[C@H](O)CCc2ccccc2)[C@H](O)C[C@@H]1O,scaled lipid accumulation score,[3],≤ 0
C1CNCCN1 [Piperazine],scaled lipid accumulation score,[1],≤ 0
same,scaled lipid accumulation score,library stock concentration: 23.2 mM,0.066
O=C(O)CCCCC(CCSCc1ccccc1)SCc1ccccc1 (stereo not drawn),scaled lipid accumulation score,[2],≤ 0
same,scaled lipid accumulation score,[1],≤ 0
CCCC[C@@H](C=O)NC(=O)[C@H](CC(C)C)NC(=O)[C@H](CC(C)C)NC(C)=O,scaled lipid accumulation score,library stock concentration: 13 mM,0.811
CC(C)c1ccc(NC(=O)Cn2cnc3c2c(=O)n(C)c(=O)n3C)cc1,scaled lipid accumulation score,[2],≤ 0
same,scaled lipid accumulation score,[1],≤ 0
CCCCC/C=C\C/C=C\CCCCCCCC(=O)OCC [Linoleic Acid ethyl ester],scaled lipid accumulation score,[3],≤ 0
COc1ccc(Nc2nccc(NCCO)n2)cc1 [Cardiogenol C hydrochloride],scaled lipid accumulation score,[1],≤ 0
OCCCNc1cc(-c2ccnc(Nc3cccc(Cl)c3)n2)ccn1 [listing 1 of 2 here],scaled lipid accumulation score,[1],0.957 (active)
OCCCNc1cc(-c2ccnc(Nc3cccc(Cl)c3)n2)ccn1 [listing 2 of 2 here],scaled lipid accumulation score,[4],0.137
same,scaled lipid accumulation score,[5],0.324
same,scaled lipid accumulation score,[6],0.587
COc1ccc(Nc2nccc(NCCO)n2)cc1 [Cardiogenol C (hydrochloride)],scaled lipid accumulation score,[3],≤ 0
C[C@@]1(c2cc(-c3cncnc3)c(F)cc2F)CCSC(N)=N1,scaled lipid accumulation score,[2],≤ 0
same,scaled lipid accumulation score,[1],≤ 0
"CCCCCCCCCCC/C=C\C/C=C\CCCC(=O)O [Eicosa-5,8-dienoic acid (20:2 n-12)]",scaled lipid accumulation score,[3],≤ -0.021
COc1cc(C(C)=O)ccc1OCCCN1CCC(c2noc3cc(F)ccc23)CC1 [Iloperidone],scaled lipid accumulation score,[2],0.045
same,scaled lipid accumulation score,[1],0.477
COc1cc(C(C)=O)ccc1OCCCN1CCC(c2noc3cc(F)ccc23)CC1,scaled lipid accumulation score,[1],0.933 (active)
Cc1nc2n(c(=O)c1CCN1CCC(c3noc4cc(F)ccc34)CC1)CCCC2O (stereo not drawn) [Paliperidone],scaled lipid accumulation score,[1],0.223
C[Se]CC[C@H](N)C(=O)O,scaled lipid accumulation score,[1],≤ 0
COc1ccc(N(C(=O)Nc2c(C)cccc2C)c2cc(Nc3ccc(N4CCN(C)CC4)cc3)ncn2)c(OC)c1,scaled lipid accumulation score,[4],≤ -0.016
same,scaled lipid accumulation score,[5],0.184
same,scaled lipid accumulation score,[6],0.849
Cc1ccc(-c2ccc3c(ccc4sc5c(c43)NC[C@@H](C)NC5=O)n2)cn1 [listing 1 of 2 here],scaled lipid accumulation score,[4],≤ -0.001
same,scaled lipid accumulation score,[5],≤ -0.001
same,scaled lipid accumulation score,[6],0.744
Cc1ccc(-c2ccc3c(ccc4sc5c(c43)NC[C@@H](C)NC5=O)n2)cn1 [listing 2 of 2 here],scaled lipid accumulation score,[1],1.28 (active)
CN(C)CC(c1ccc(O)cc1)C1(O)CCCCC1 (stereo not drawn) [Desvenlafaxine],scaled lipid accumulation score,[2],≤ 0
same,scaled lipid accumulation score,[1],≤ -0.001
CN(C)CC(c1ccc(O)cc1)C1(O)CCCCC1 (stereo not drawn),scaled lipid accumulation score,[1],≤ 0
CN(C)CC(c1ccc(O)cc1)C1(O)CCCCC1 (stereo not drawn) [Desvenlafaxine Succinate],scaled lipid accumulation score,[2],≤ 0
same,scaled lipid accumulation score,[1],≤ -0.001
Cc1ccc(NC(=O)C(C)C)cc1C1CCN(Cc2ccc(Oc3ccc(F)c(F)c3)cc2)CC1.Cl,scaled lipid accumulation score,[1],1.29 (active)
CC(=O)c1ccc(N2CCOCC2)cc1O [DNA-PK Inhibitor III],scaled lipid accumulation score,[2],≤ 0
N[C@@H](CCC(=O)N[C@@H](CSN=O)C(=O)NCC(=O)O)C(=O)O [S-Nitrosoglutathione],scaled lipid accumulation score,[1],≤ -0.032
Cc1cc2nc3c(=O)[nH]c(=O)nc-3n(CC(O)C(O)C(O)COP(=O)(O)O)c2cc1C (stereo not drawn),scaled lipid accumulation score,[1],≤ 0
CC1=C(C(=O)OC2CCCCC2)C(c2ccc([N+](=O)[O-])cc2)C2=C(CC(C)(C)CC2=O)N1 (stereo not drawn) [listing 1 of 2 here],scaled lipid accumulation score,[2],0.763
CC1=C(C(=O)OC2CCCCC2)C(c2ccc([N+](=O)[O-])cc2)C2=C(CC(C)(C)CC2=O)N1 (stereo not drawn) [listing 2 of 2 here],scaled lipid accumulation score,[1],0.997 (active)
COC(=O)C1=C(C)NC(C)=C(C(=O)OC2CCCN(Cc3ccccc3)C2)C1c1cccc([N+](=O)[O-])c1 (stereo not drawn) [Benidipine HCl],scaled lipid accumulation score,[2],0.027
same,scaled lipid accumulation score,[1],0.476
COC(=O)C1=C(C)NC(C)=C(C(=O)OC2CCCN(Cc3ccccc3)C2)C1c1cccc([N+](=O)[O-])c1 (stereo not drawn),scaled lipid accumulation score,[1],0.032
COC(=O)c1c(C)[nH]c(C)c1C(=O)c1ccccc1Cc1ccccc1,scaled lipid accumulation score,[1],0.13 and 0.001
CNCCCCOc1ccccc1Cc1ccccc1.Cl [Bifemelane hydrochloride],scaled lipid accumulation score,[1],1.41 (active)
CNCCCCOc1ccccc1Cc1ccccc1 [Bifemelane],scaled lipid accumulation score,[1],1.08 (active)
CCCCCCOc1ccccc1C(N)=O [Exalamide],scaled lipid accumulation score,[1],≤ -0.027
CCOC(=O)c1c(Cc2cccc(Cl)c2)[nH]c2c1cc(O)c1ccccc12,scaled lipid accumulation score,[3],≤ 0
CC/C=C\C/C=C\C/C=C\CCCCCCCC(=O)NCCO [.alpha.-Linolenoyl Ethanolamide],scaled lipid accumulation score,[3],0.006
